Results: PubChem BioAssay AID641 (Vanderbilt High Throughput Screening Facility, 2007)
Out of some 58,000 compounds screened, about 3,400 (5.9%) were called active.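 Rule for the calls: active = luminescence count or its row- and column-corrected plate score outside the 99.7% band of the plate's sample wells, on either side; inactive = the rest.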 The list comes from a sample in which actives are over-represented; it also holds similar structures and randomly drawn compounds.

Biological target: D(1A) dopamine receptor (Homo sapiens) (UniProt P21728)
Sequence (P21728 whole entry, looked up): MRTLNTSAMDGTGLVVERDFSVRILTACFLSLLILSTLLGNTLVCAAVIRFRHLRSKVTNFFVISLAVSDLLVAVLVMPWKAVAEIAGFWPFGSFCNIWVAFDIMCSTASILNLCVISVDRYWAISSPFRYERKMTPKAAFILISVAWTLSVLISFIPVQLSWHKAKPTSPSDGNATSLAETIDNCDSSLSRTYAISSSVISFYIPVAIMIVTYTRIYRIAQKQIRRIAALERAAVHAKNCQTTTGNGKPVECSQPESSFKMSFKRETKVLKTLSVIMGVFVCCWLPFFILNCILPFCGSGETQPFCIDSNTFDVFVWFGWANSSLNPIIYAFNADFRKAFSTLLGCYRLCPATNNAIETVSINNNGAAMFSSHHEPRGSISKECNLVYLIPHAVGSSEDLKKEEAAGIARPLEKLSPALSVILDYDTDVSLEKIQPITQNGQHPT
Test: D1 CRE-luciferase signal change, two-sided – cell-based, HEK293 D1, dopamine EC30, D1 allosteric modulator project, primary screen (AID 641)
Settings: dopamine EC30 potentiation, at 10 µM, actives deviate in either direction

B-score, inactive:
COC(=O)c1ccccc1NC(=O)CSc1ccccn1 3.05
COc1ccc(C2CC(c3ccc(Cl)cc3Cl)Nc3nc(N)nn32)cc1OC (centres undefined) -0.179
COCCNCCOCCOc1cccc(OC)c1 -0.824
Cn1c2ccccc2c2c(C(=O)N3CCN(c4ccc(F)cc4)CC3)cn(C3CCCC3)c(=O)c21 0.395
CCCCc1nc2ccccc2c(=O)n1NC(=O)c1c(O)c2cccc3c2n(c1=O)CC3 -0.934
COc1cc(-n2c(C)nc3cc(C(=O)NCc4ccco4)ccc32)cc(OC)c1OC 0.213
N#Cc1nc(-c2ccc(OCc3ccccc3)cc2)oc1NCCCN1CCOCC1 -0.727
CCOc1ccc(C(=O)N(Cc2ccc(N(C)C)cc2)C2CCS(=O)(=O)C2)cc1 (centres undefined) 0.116
CCCCCC(=O)Nc1ccc2oc(-c3ccncc3)nc2c1 -0.0351
CCOC(=O)C1CCCN(C(=O)c2cncc(Br)c2)C1 (centres undefined) 0.42
Cc1ccc(C(=O)Nc2nnc(-c3ccncc3)s2)o1 -0.406
Cn1c(=NC(=O)C2CC2)sc2cc(F)cc(F)c21 1.19
Cc1occc1C(=O)N1CCCc2ccccc21 0.259
O=C(Nc1nncs1)c1ccccc1NS(=O)(=O)c1cccs1 -0.0134
COc1ccc(OC)c2[nH]c(=O)c(CCNC(=O)C(C)(C)C)cc12 -0.197
CN(C)/C=C1/C(=O)Nc2ccccc21 0.196
C=CCSc1nc2ccccc2[nH]1 -0.468
Cn1cc(S(=O)(=O)N2CCC(Cc3ccccc3)CC2)c(=O)n(C)c1=O 0.229
OC(COc1ccccc1)Cn1cc(Br)cn1 (centres undefined) -0.000319
O=C(NCc1cccnc1)c1ccc(CS(=O)(=O)c2ccc(Br)cc2)o1 -0.0969
CC1(C)Cc2c(sc3nc4n(c(=N)c23)CCCCC4)CO1 0.888
CN(C)CCCNc1c2c(c(C#N)c3nc4ccccc4n13)CCC2 0.142
C=CCn1c(SCc2csc(C)n2)nc2scc(-c3ccc(C)o3)c2c1=O -0.492
O=C(c1cc(-c2cccc(O)c2)on1)N1CCc2ccccc2C1 -0.88
Cc1ccccc1CN1CCN(CC(=O)NCc2ccccn2)C1=O -0.577
Cc1ccc(-c2nc(COC(=O)c3c(C)noc3C)cs2)cc1 -0.259
CCOc1ccc(NC(=O)Nc2cc(C)on2)cc1 -0.142
COc1ccc2[nH]c(=O)c(CN(CC3CCCO3)C(=O)Nc3ccccc3)cc2c1 (centres undefined) -0.175
COc1ccc(N2CC(C)Cn3c2nc2c3c(=O)n(Cc3ccccc3F)c(=O)n2C)c(OC)c1 (centres undefined) 0.483
O=C1c2cccc3cccc(c23)N1CN1CCN(c2ccccn2)CC1 -2.84
O=C(O)c1cc(S(=O)(=O)N2CCCCCC2)c(Cl)cc1Cl -0.949
O=S(=O)(c1cccs1)N1CCN(Cc2ccccc2)CC1 0.549
O=C(CN1CCOCC1)Nc1c2c(nc3c1CCC3)CCC2 2.06
c1ccc(-c2cc(-c3nnc4sc(-c5ccccn5)nn34)[nH]n2)cc1 -0.359
Cc1nnc(SCC(=O)NCc2ccccc2)s1 0.474
O=C(CSc1nnc2ccccn12)c1ccccc1 -0.291
COc1ccc(CCNC(=O)c2ccco2)cc1 1.58
Cc1ccccc1NC(=O)c1cnn(-c2ccccc2)c1NC(=O)c1ccco1 -0.921
O=C(CN1CCOCC1)Nc1cc(Cl)ccc1Cl -0.306
COc1ccc(C2CC(c3ccc(C)cc3)Nc3ncnn32)cc1 (centres undefined) 0.317
CCn1c(SCC(=O)Nc2ccccc2F)nc2c(c1=O)SC(C)C2 (centres undefined) 0.8
COc1ccc(S(=O)(=O)N2CCN(c3ncnc4c(-c5ccccc5)nsc34)CC2)cc1 -0.0486
CCOC(=O)C1=C(C)NC(=O)N(C(C)=O)C1c1ccc(Cl)cc1 (centres undefined) -0.258
CC1CCC(NC(=O)c2ccc(N3CCCC3=O)cc2)CC1 (centres undefined) -0.328
CCn1nc(NC(=O)c2ccco2)c2cc3ccc(C)cc3nc21 0.36
O=C1Nc2c(Br)cc(Br)cc2C1(O)N1CCOCC1 (centres undefined) 0.955
Cc1ccc(-c2noc(-c3ccccc3C(=O)NCC3CCCO3)n2)cc1 (centres undefined) -0.376
CCn1c(SCC(=O)Nc2ccc3c(c2)OCCO3)nc2c(c1=O)SC(C)C2 (centres undefined) 2
Cc1cc(NC(=O)CN2CCCCC2C)nc2c1c(=O)oc1ccccc12 (centres undefined) -0.0379
O=C(O)c1ccc(NC(=O)c2cccs2)cc1 0.0162
CCOC(=O)N1CCC(NC(=O)CCc2cn(C)c3ccccc23)CC1 2.11
CCC(C)n1[nH]c(=O)cc1N (centres undefined) -0.0177
CSC1=NCCN1C(=O)c1ccc(S(=O)(=O)N2CCOCC2)cc1 -0.521
CN1c2ccccc2-c2nc3ccccc3n2C1c1ccco1 (centres undefined) -2.57
COc1ccc(OC)c(C(=O)c2coc3ccc(OC)cc23)c1 0.803
c1csc(-c2cn3c(n2)SCC3)c1 -0.433
CCCC(C(=O)N1CCOCC1)N1C(=O)C2C3C=CC(C3)C2C1=O (centres undefined) -0.388
COc1ccc(Br)cc1S(=O)(=O)N1CCN=C1C -0.0562
COc1ccc(-c2ccc(Nc3ccc(S(=O)(=O)N4CCCC4)cc3)nn2)cc1OC 1.72
COc1ccc(CCN2CNc3c(c(=O)n(C)c(=O)n3C)C2)cc1OC -0.27
CC(=O)NC(C)(C)C1CC=C(C)/C(=N\O)C1 (centres undefined) 0.674
CNC(=O)c1c(NC(=O)c2ccc(S(=O)(=O)N3CCOCC3)cc2)sc2c1CCC2 0.787
C#CCN1C(=O)C(O)(CC(=O)c2cc(OC)ccc2OC)c2ccccc21 (centres undefined) 0.733
Cc1ccccc1Cn1c(=O)[nH]c2ccccc21 -0.259
CCOc1ccc(OCC)c(NC(=O)C(NS(=O)(=O)c2ccc3c(c2)oc(=O)n3C)C(C)C)c1 (centres undefined) -0.175
Cc1cc(C)c2c(n1)nn1c(N3CCOCC3)cc(C)nc21 1.9
CCc1ccccc1NC(=O)c1cccs1 -0.318
C=C(C)Cn1c(N2CCN(CC)CC2)nc2c1c(=O)[nH]c(=O)n2C 0.264
COc1cccc(-n2cc3c(c2-c2ccccc2)c(=O)n(C)c(=O)n3C)c1 0.281
Cc1nn(-c2ccccc2)c(CC(C)(C)C(=O)O)c1C(=O)O 0.0788
C/C(=C\C(=O)c1cccnc1)Nc1ccc(C)c(C)c1 0.381
Cc1cc2c(cc1C)NC(c1ccccn1)C1=C(CC(C)(C)CC1=O)N2 (centres undefined) -0.653
O=C(NC1CCCCC1)C1CCCN(S(=O)(=O)c2cccs2)C1 (centres undefined) 0.0829
O=C(O)C1CCCN(S(=O)(=O)c2cccc3cccnc23)C1 (centres undefined) 0.0158
CC(=O)NS(=O)(=O)c1ccccc1 0.0902
FC(F)(F)c1nnc2sc(-c3ccco3)nn12 0.0156
CCN1C(=O)CS/C1=N\c1nccs1 0.211
O=C(O)Cc1ccc(NC(=O)c2cccs2)cc1 -1.14
CCOC(=O)c1sc(NC(=O)CSc2ncccn2)c(C#N)c1C 1.81
CC1CCCN(C(=O)c2ccc3c(c2)C(=O)N(CCC2=CCCCC2)C3=O)C1 (centres undefined) -0.192

B-score, active:
O=C(c1ccco1)N1CCN=C1SCc1cccc(Cl)c1 6.32
CCn1cc(C(=O)NCc2ccc(OC)cc2OC)c(=O)c2ccc(C)nc21 5.55
CCCN1Cc2cccc(C(=O)NCc3ccccc3)c2C1=O 11.5
COc1ccc(S(=O)(=O)Nc2ccc(S(=O)(=O)N3CCCCC3)cc2)cc1OC 5.58
COC(=O)[C@H](C(C)C)n1c(C)c(C(C)=O)c(C(C)=O)c1C 4.12
COc1ccc(CCNc2ncnc3nc[nH]c23)cc1OC 12.7
O=C(CCCn1c(=O)[nH]c2cc(Cl)ccc2c1=O)NCCN1CCN(c2ccccc2)CC1 -3.76
CCOc1ccccc1C1CC(c2ccccc2)Nc2nc(N)nn21 (centres undefined) 5.88
CC(=O)OC(C)C[N+](C)(C)C (centres undefined) 6.75
CCCn1c(=NC(C)=O)c(C(=O)OCC)cc2c(=O)n3ccccc3nc21 4.16
COc1ccc(NC(=O)C2CCCN(S(=O)(=O)c3cccc4cccnc34)C2)cc1OC (centres undefined) 11.5
C=CCn1cnc2scc(-c3ccccc3)c2c1=O 10.5
Clc1ccc(Cn2ncc3c(NCc4cccnc4)ncnc32)cc1 -2.9
CCSc1ncnc2c(C#N)c3n(c12)CCCCC3 13.8
CN(C)c1nc(N)nc(CSc2nnnn2-c2cccc3ccccc23)n1 7.63
Cc1ccc(S(=O)(=O)NC(=O)N2CCCC(C)(C)C2)cc1 -6.08
COc1ccc(-n2c(Cc3cccn3C)nnc2SCC(=O)Nc2cc(C)cc(C)c2)cc1 11.4
CC1CCN(c2oc(-c3ccccc3F)nc2C#N)CC1 8.13
CC1CCN(c2nc3c(c(=O)[nH]c(=O)n3C)n2CCCc2ccccc2)CC1 3.73
